# Assay results as given in the supplement of paper PMC12297408.
# Structures can show the parent of a compound that is named as a salt.
# System: Plasmodium falciparum NF54/iGP1_RE9H ulg8 stage V gametocytes
# Assay: gametocyte viability (luciferase signal relative to DMSO control) (% of DMSO control); higher = less gametocytocidal activity, active = 50 or less
# Conditions: concentration: 1 µM; exposure time: 72 h
# Protocol: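 Synchronous P. falciparum NF54/iGP1_RE9H ulg8 mature stage V gametocytes (day 12) were exposed to Cayman Epigenetics Screening Library compounds at 10 µM or 1 µM for 72 h at 37 °C. Viability was read as RE9H luciferase bioluminescence, normalised to DMSO plate controls (100%); 50 µM methylene blue was the positive control.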
row,SMILES,gametocyte viability
1,COC(=O)/C=C/C(=O)N(O)CCCCNCc1ccc(COC(=O)Nc2cccc3ccccc23)cc1 [Methylstat (hydrate)],89.4 (inactive)
2,O=C(O)CNC(=O)C(=O)O [N-Oxalylglycine],87.3 (inactive)
3,N[C@H]1CC[C@H](N[C@@H]2C[C@H]2c2ccccc2)CC1,74.5 (inactive)
4,Nc1ccc(S(=O)(=O)NCCc2ccccc2)cc1,84.2 (inactive)
5,CC1CC/C(=N\Nc2nc(-c3ccc(Cl)cc3)cs2)C1 (stereo not given) [CPTH6 (hydrobromide)],86.6 (inactive)
6,Nc1ccccc1NC(=O)c1ccc(CNC(=O)OCc2cccnc2)cc1,83.8 (inactive)
7,C=C1C(=O)O[C@@H](CCC)[C@@H]1C(=O)O [Butyrolactone 3],97.4 (inactive)
8,CCn1c2ccccc2c2cc(CNCc3ccccc3OC)ccc21 [HLCL-61 (hydrochloride)],85 (inactive)
9,CCOC(=O)C1=CN(Cc2ccccc2)C=C(C(=O)OCC)C1c1ccccc1,80.7 (inactive)
10,C#Cc1cccc(Nc2ncnc3cc(OC)c(OCCCCCCC(=O)NO)cc23)c1,58.7 (inactive)
11,CCC(CC)(NC(=O)C(C)C)C(=O)N[C@@H](CCCN=C(N)N)C(=O)NC1(C(=O)NC(c2ccc(F)cc2)c2ccc(F)cc2)CCCC1,82.6 (inactive)
12,CC(=O)Nc1ccc(NC(=S)NC(=O)c2ccc(C(C)(C)C)cc2)cc1 [Tenovin-1],81.3 (inactive)
13,Nc1ccccc1NC(=O)CCCCCC(=O)Nc1ccccc1,88.7 (inactive)
14,CCCCCCCCCCCCCCCc1cccc(O)c1C(=O)O [Anacardic Acid],84.7 (inactive)
15,CNCCN(C)Cc1c[nH]nc1-c1ccc(O[C@H]2C[C@H](OCCC3CCOCC3)C2)cc1,85.5 (inactive)
16,CN1CCN(C(=O)CNC2CC2c2ccc(OCc3ccccc3)cc2)CC1 (stereo not given) [RN-1 (hydrochloride)],89.1 (inactive)
17,Nc1cc(F)ccc1NC(=O)/C=C/c1cnn(C/C=C/c2ccccc2)c1,98 (inactive)
18,Nc1nc(=S)c2[nH]cnc2[nH]1 [6-Thioguanine],90.1 (inactive)
19,O=C([C@@H](Cc1cccc(C(F)(F)F)c1)NS(=O)(=O)c1cc(F)c2c(c1)CCNC2)N1CCCC1 [(R)-PFI-2 (hydrochloride)],85.2 (inactive)
20,Nc1ncn([C@@H]2O[C@H](CO)[C@@H](O)[C@H]2O)c(=O)n1 [5-Azacytidine],89 (inactive)

# Same assay, conditions: concentration: 10 µM; exposure time: 72 h
row,SMILES,gametocyte viability
1,COC(=O)/C=C/C(=O)N(O)CCCCNCc1ccc(COC(=O)Nc2cccc3ccccc23)cc1 [Methylstat (hydrate)],32 (active)
2,O=C(O)CNC(=O)C(=O)O [N-Oxalylglycine],85.3 (inactive)
3,N[C@H]1CC[C@H](N[C@@H]2C[C@H]2c2ccccc2)CC1,70.7 (inactive)
4,Nc1ccc(S(=O)(=O)NCCc2ccccc2)cc1,86.3 (inactive)
5,CC1CC/C(=N\Nc2nc(-c3ccc(Cl)cc3)cs2)C1 (stereo not given) [CPTH6 (hydrobromide)],82.2 (inactive)
6,Nc1ccccc1NC(=O)c1ccc(CNC(=O)OCc2cccnc2)cc1,88 (inactive)
7,C=C1C(=O)O[C@@H](CCC)[C@@H]1C(=O)O [Butyrolactone 3],89.9 (inactive)
8,CCn1c2ccccc2c2cc(CNCc3ccccc3OC)ccc21 [HLCL-61 (hydrochloride)],94 (inactive)
9,CCOC(=O)C1=CN(Cc2ccccc2)C=C(C(=O)OCC)C1c1ccccc1,77.6 (inactive)
10,C#Cc1cccc(Nc2ncnc3cc(OC)c(OCCCCCCC(=O)NO)cc23)c1,56.7 (inactive)
11,CCC(CC)(NC(=O)C(C)C)C(=O)N[C@@H](CCCN=C(N)N)C(=O)NC1(C(=O)NC(c2ccc(F)cc2)c2ccc(F)cc2)CCCC1,82.6 (inactive)
12,CC(=O)Nc1ccc(NC(=S)NC(=O)c2ccc(C(C)(C)C)cc2)cc1 [Tenovin-1],81.9 (inactive)
13,Nc1ccccc1NC(=O)CCCCCC(=O)Nc1ccccc1,96.1 (inactive)
14,CCCCCCCCCCCCCCCc1cccc(O)c1C(=O)O [Anacardic Acid],82.9 (inactive)
15,CNCCN(C)Cc1c[nH]nc1-c1ccc(O[C@H]2C[C@H](OCCC3CCOCC3)C2)cc1,82.4 (inactive)
16,CN1CCN(C(=O)CNC2CC2c2ccc(OCc3ccccc3)cc2)CC1 (stereo not given) [RN-1 (hydrochloride)],72.8 (inactive)
17,Nc1cc(F)ccc1NC(=O)/C=C/c1cnn(C/C=C/c2ccccc2)c1,91.8 (inactive)
18,Nc1nc(=S)c2[nH]cnc2[nH]1 [6-Thioguanine],94.6 (inactive)
19,O=C([C@@H](Cc1cccc(C(F)(F)F)c1)NS(=O)(=O)c1cc(F)c2c(c1)CCNC2)N1CCCC1 [(R)-PFI-2 (hydrochloride)],77.8 (inactive)
20,Nc1ncn([C@@H]2O[C@H](CO)[C@@H](O)[C@H]2O)c(=O)n1 [5-Azacytidine],90.8 (inactive)
